Measurements: PubChem BioAssay AID430 (Sanford-Burnham Center for Chemical Genomics, 2006)
About 1,100 (1.7%) of roughly 63,000 compounds were called active. No stated cut-off is given here; in the data, active means cytotoxicity above about 50%; inactive means the rest. The full list was thinned out, with actives kept by preference. Results with a measured potency or affinity are listed apart.

test: HPDE-C7 pancreatic duct cell viability loss – fluorescence, HTS (AID 430); details: HPDE-C7 pancreatic duct cells viability, at 10 µM, stronger effect = higher value;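 further: cells exposed to compound for 48 hours before viability readout; 0% = vehicle and 100% = reference cytotoxic drug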

Compound | cytotoxicity
CCOC(=O)C1=C(C)NC(C)=C(C(=O)OCC)C1c1ccc(OC)cc1 | 11.1% (inactive)
Cc1ccc(C(=O)NCCn2cc(SCC(=O)Nc3nnc(C)s3)c3ccccc32)cc1 | -2% (inactive)
O=C(NC1CCCC1)C1CCCN1C(=O)Nc1ccccc1Cl (stereo not drawn) | -20.3% (inactive)
O=C(NCCCN1CCOCC1)c1c(F)cccc1F | 18.7% (inactive)
O=C(NCC1CCCO1)c1sc(=S)n2c1[nH]c(=O)c1ccc(C(=O)N3CCCCC3)cc12 (stereo not drawn) | -5.8% (inactive)
O=C(Oc1ccc2c(c1)OCO2)c1cc2c(s1)CCC2 | 56.8% (active)
COc1ccccc1NC(=O)c1ccc(Cl)c(S(=O)(=O)N2CCOCC2)c1 | -10.1% (inactive)
COCCCn1c(-c2ccsc2)nc2c1c(=O)[nH]c(=O)n2Cc1ccccc1 | -11% (inactive)
Cc1nc2ccccc2c(=O)n1/N=C/c1c(O)ccc2oc3c(c12)CCCC3 | 63% (active)
CCOc1ccc(C2=Nn3c(nnc3-c3ccccc3OC)SC2)cc1 | 63.4% (active)
FC(F)(F)c1cc(-c2ccco2)nc(-n2nnc3ccccc32)n1 | 5.9% (inactive)
CCCc1ccc(OCC(=O)O)cc1 | 3% (inactive)
CCOC(=O)Cc1csc(NS(=O)(=O)c2ccc3c4c(cccc24)C(=O)N3CC)n1 | 8.7% (inactive)
COc1ccc(-c2[nH]ncc2-c2cnn(-c3ccccc3)c2)c(O)c1 | -0.4% (inactive)
O=C(CSc1nnc(-c2ccco2)o1)NC1CC2CCC1C2 (stereo not drawn) | -3.3% (inactive)
Cc1ccccc1S(=O)(=O)Cc1ccc(C(=O)N2CCN(c3ncccn3)CC2)o1 | -19.4% (inactive)
CCc1nc(Nc2ccncc2)c2oc3ccccc3c2n1 | 67.4% (active)
Cc1nc2cc(C(F)(F)F)ccc2n1C1CCN(CC(=O)N2CCOCC2)CC1 | 1.2% (inactive)
O=S(=O)(c1ccc(OCC(O)CNCc2ccco2)c(Cl)c1)N1CCOCC1 (stereo not drawn) | -9.8% (inactive)
O=C(O)CCC(=O)N1CCc2cc(S(=O)(=O)NC3CCCc4ccccc43)ccc21 (stereo not drawn) | 3.4% (inactive)
COc1ccccc1NC(=O)c1nc[nH]c1C(=O)Nc1ccccc1OC | 17% (inactive)
CCc1nnc(NC(=O)CSc2nnc(-c3ccccc3OC)n2-c2ccccc2)s1 | -8.7% (inactive)
CCOC(=O)c1ccccc1NC(=O)c1ccccc1SC | 25.3% (inactive)
O=C(Nc1ccc(N2CCN(C(=O)c3ccccc3)CC2)cc1)c1ccc(Br)o1 | -3.2% (inactive)
Cc1ccc2[nH]c(=O)c(CN(Cc3ccccc3)Cc3nnnn3C3CCCC3)cc2c1 | 39.3% (inactive)

Compound | cytotoxicity
COc1ccc(C2=CC(c3c(C)nn(-c4ccccc4)c3Cl)n3nnnc3N2)cc1OC (stereo not drawn) | 72.4% (active)
COC(=O)c1ccccc1OC(=O)c1ccc(Br)o1 | 7.5% (inactive)
COc1ccc(C(=O)c2ccc(OC)c(OC)c2)cc1OC | -8.6% (inactive)
CC(C)C(=O)Nc1cccc(NC(=O)c2cccnc2)c1 | -3.2% (inactive)
CCc1nc2ccccc2c(C(=O)OCC(=O)NCCCN2CCCC2=O)c1C | -4.2% (inactive)
COc1ccc(NC(=O)CSc2nc3ccccc3c(=O)n2-c2ccc3c(c2)OCO3)c(OC)c1 | 33.6% (inactive)
Cc1cc(C)n(S(=O)(=O)Cc2ccccc2)n1 | -8.3% (inactive)
O=C(O)c1cc(C(=O)O)c(-c2ccccc2)c(C(=O)O)c1 | -22.6% (inactive)
CCN(CCNC(=O)c1cccc(N2CCCC2=O)c1)c1ccccc1 | -9.5% (inactive)
Clc1ccc(OCCn2ccnc2)c(Cl)c1 | -13.9% (inactive)
CC(=O)Nc1cccc(NC(=O)CSc2nnc(Cc3cccn3C)n2-c2ccc(F)cc2)c1 | -6.9% (inactive)
Fc1cccc(C2CC(c3cccc(Br)c3)Nc3nnnn32)c1 (stereo not drawn) | -20.3% (inactive)
CCOc1ccc(NS(=O)(=O)c2ccc3c(c2)CCN3C(=O)CCC(=O)O)cc1 | -5.5% (inactive)
COc1cc(OC)c(C(=O)COc2ncnc3ccccc23)c(OC)c1 | -5.8% (inactive)
CCn1c2c(c3cc(C(=O)O)ccc31)CCCC2=O | -6.9% (inactive)
O=C(Nc1ccc(Cl)cc1)c1cc2nc(-c3ccco3)cc(C(F)(F)F)n2n1 | 66.2% (active)
CCCc1cc(C(=O)Nc2sc3c(c2C#N)CCC3)no1 | 5.7% (inactive)
Cn1c(CSc2ccccc2)c(C#N)c2ccccc21 | -6.2% (inactive)
O=C(NC1=NCCS1)Nc1ccccc1 | 1.2% (inactive)
COc1ccc(Nc2nc(N3CCCC3)c3ccccc3n2)cc1 | 27.2% (inactive)
CCOC(=O)c1oc2cc(O)c(CC)cc2c(=O)c1-c1ccc2c(c1)OCCO2 | 0.2% (inactive)
COCCn1nnnc1C(c1ccc(OC)cc1)N1CCC(C)CC1 (stereo not drawn) | -5.9% (inactive)
O=C1c2oc3ccc(Cl)cc3c(=O)c2C(c2cccc(Br)c2)N1CCO (stereo not drawn) | 0.8% (inactive)
CC(=O)c1sc(-c2c(C)nc3sccn23)nc1C1CCCC1 | 4.9% (inactive)
O=C(Oc1ccc2c(c1)OCO2)c1cccs1 | -3.4% (inactive)

Compound | cytotoxicity
O=C(COc1cccc(-n2cnnn2)c1)N1CCOCC1 | 18.5% (inactive)
O=C(O)C1C2C=CC(C2)C1C(=O)NCc1ccoc1 (stereo not drawn) | -8.3% (inactive)
Cn1cc(Cl)c(C(=O)N2CCN(c3ncccn3)CC2)n1 | 3.1% (inactive)
Cc1cc(C)n2c(Br)c(CSc3nc4ccccc4o3)nc2n1 | 3.3% (inactive)
CC(=O)Nc1nc(C)nc(-c2ccccc2)c1C(C)=O | -1.8% (inactive)
COc1ccc(-c2nnc3sc(-c4ccccn4)nn23)cc1 | -5.5% (inactive)
Cc1cc(C)cc(N2CCCn3c2nc2c3c(=O)n(CC(=O)OCc3ccccc3)c(=O)n2C)c1 | 26.4% (inactive)
COc1ccc(CNc2oc(-c3ccccc3)nc2C#N)cc1 | 5.7% (inactive)
Cc1ccc(S(=O)(=O)c2c(N)n(/N=C/c3ccco3)c3nc4ccccc4nc23)cc1C | 11.7% (inactive)
O=C1CC(O)(C(F)(F)F)Oc2c1ccc1ccccc21 (stereo not drawn) | 82.3% (active)
COC(=O)c1ccccc1NC(=O)CSc1nnc(CNS(=O)(=O)c2ccc(C)cc2)n1C | -12.6% (inactive)
O=C(O)c1ccc(CN2C(=O)CSC2=S)cc1 | 19.2% (inactive)
O=C1NC(c2ccccc2)(C(F)(F)F)SC2=NCCCN12 (stereo not drawn) | -2.2% (inactive)
CCc1cc(C(=O)Cc2cnn(-c3ccccc3)c2)c(O)cc1O | 14.9% (inactive)
CC(C)COc1cccc(C(=O)Nc2ccc(S(=O)(=O)N3CCOCC3)cc2)c1 | 16.1% (inactive)
COc1ccccc1-c1nnc(SCC(=O)Nc2c(Cl)cccc2Cl)o1 | -1.3% (inactive)
COc1ccc(-c2ccc(SCC(=O)NCc3ccco3)nn2)cc1OC | 7.2% (inactive)
O=C(c1ccc(Cn2cc(Cl)cn2)o1)N1CCN(Cc2ccc3c(c2)OCO3)CC1 | 12.9% (inactive)
CN1CCN(C2=NC3(CCCC3)C(C#N)C(=O)N2)CC1 (stereo not drawn) | 23.5% (inactive)
COc1ccc(C(CNC(=O)Cc2cc(OC)c(OC)c(OC)c2)N2CCCC2)cc1 (stereo not drawn) | -31.8% (inactive)
CC(OC(=O)C1CCN(S(=O)(=O)c2ccccc2)CC1)C(=O)Nc1ncc(Cl)cc1Cl (stereo not drawn) | -0.7% (inactive)
O=C(Cn1ncc2c(=O)oc3ccccc3c21)N1CCc2ccccc2C1 | -15.7% (inactive)
O=C(Nc1ccc2c(c1)oc1ccccc12)c1ccc(Br)o1 | 3.1% (inactive)
COc1ccc(C(=O)c2ccc(N(C)C)cc2)c(OC)c1 | 68.7% (active)
COc1cc(C(=O)Oc2c(CN3CCOCC3)cc(Cl)c3cccnc23)cc(OC)c1OC | 29% (inactive)

Compound | cytotoxicity
COc1cccc(C2(O)CCN(C(=O)C3CCC3)CC2)c1 | -6.9% (inactive)
O=C(CSc1nnc(CNC(=O)c2cccs2)o1)NC1CCCCC1 | -2.7% (inactive)
Cc1ccc(Cn2c(=N)c(C(=O)NCc3ccco3)cc3c(=O)n4ccccc4nc32)cc1 | -10.8% (inactive)
CCn1c(C(C)NC(=O)c2ccc(OC)c(OC)c2)nc2ccccc21 (stereo not drawn) | 5.7% (inactive)
COc1cc(OC)cc(-n2nnnc2SCC(=O)N2CCCC2)c1 | -7.2% (inactive)
CCn1c(=O)n(CC(=O)Nc2cccc(OC)c2)c(=O)c2ccccc21 | -12.1% (inactive)
O=c1c2ccccc2oc2ncccc12 | -24.9% (inactive)
Cc1ccccc1NC(=O)CSc1nc2c(c(-c3ccco3)c1C#N)CCCC2 | -20.7% (inactive)
COc1ccc(C(=O)CSc2nnc(-c3cc4ccccc4cc3O)n2Cc2ccco2)cc1 | 55.6% (active)
CCCCCc1cc(O)c2c(C)cc(=O)oc2c1 | 50.3% (active)
CCCN(C(=O)CSc1nnc(-c2ccoc2C)n1N)C1CCS(=O)(=O)C1 (stereo not drawn) | 6.4% (inactive)
COCCCn1c(=S)[nH]c2ccc(N3CCOCC3)cc2c1=O | -10.8% (inactive)
Cc1cc(NCCOCCO)n2ncc(-c3ccc(Cl)cc3)c2n1 | 65.6% (active)
OC(CCN1CCCC1)(c1ccccc1)C1CCCCC1 (stereo not drawn) | 8.5% (inactive)
Cc1cc(C)c2[nH]c(=O)c(C(c3nnnn3C3CCCC3)N3CCOCC3)cc2c1 (stereo not drawn) | -7.3% (inactive)
Cc1ccc(C)c(CN2C(=O)C3(OCCCO3)c3ccccc32)c1 | -1.3% (inactive)
CCOc1ccccc1CNC(=O)C1CCN(c2nc3ccccc3o2)CC1 | -9.3% (inactive)
CCOC(=O)c1[nH]c2c(c1C)C(=O)CC(c1ccco1)C2 (stereo not drawn) | 70.2% (active)
CCCc1nc(N2CCCC2)c(C#N)c2c1CCCC2 | 51.6% (active)
CC(=O)N(Cc1cc(=O)[nH]c2ccccc12)c1cccc(C)c1 | 12% (inactive)
O=C(O)c1cc(Cl)ccc1NC(=O)C1CCCO1 (stereo not drawn) | -8.9% (inactive)
Cc1ccc(-n2ncc3c(NCc4ccco4)ncnc32)c(C)c1 | -6.7% (inactive)
CCn1ncc(C2=NOC(C(=O)NCCc3ccccc3)C2)c1C (stereo not drawn) | -13.2% (inactive)
